40 compounds from PubChem BioAssay (NCATS) can be followed below.

“And” between values parts separate entries of the source, which are not always exact repeats. Identical values can stand only once. Inconclusive results are not listed. The source made the active and inactive calls. The call rests on the fitted dose curve; in most records, active means well fitted cell-killing curve with a large enough effect; inconclusive means small, poorly fitted or top-dose-only effect, or effect the other way; inactive means no such curve, though single readings can be large or run the other way.
Potency means the concentration at half of the fitted maximal effect.

The assay can be described thus: Viability qHTS for spleen associated tyrosine kinase inhibitor (SYKi) naive MV4-11 cells (AID 1963823). Further: nearly all actives have a fitted effect of over 40% in size. The note with it: MV4-11 AML viability, CellTiter-Glo luminescence, 72 h; series mostly up to 45 µM. In a few lines: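 CellTiter-Glo luminescence, 10 min room-temperature incubation, gave viability. Cells: naive MV4-11 (500/well), treated 72 hr at 37 C, 5% CO2.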
As to `Nc1nc(=S)c2[nH]cnc2[nH]1`, the Potency is 0.934 µM (active). The entry for `NCCCC(O)(P(=O)(O)O)P(=O)(O)O` is “inactive”; for `COc1cc2nc(N3CCN(C(=O)c4ccco4)CC3)nc(N)c2cc1OC` it is 10.3 µM (active). As for `CN(C)c1ccc(-c2nc3ncc(Cl)c(N4CCN(CC(=O)Nc5nccs5)CC4)c3[nH]2)cc1`, the figure is 0.257 µM (active). As for `Cn1cc(C2=C(c3c4n(c5ccccc35)CCC(CN)C4)C(=O)NC2=O)c2ccccc21` (stereo not given), the figure is 2.15 µM (active); as for `CNC(=O)c1c(-c2ccc(F)cc2)oc2cc(N(CCO)S(C)(=O)=O)c(C3CC3)cc12`, “inactive”; as for `S=C(NCc1ccc2c(c1)OCO2)N1CCN(c2ncnc3c2oc2ccccc23)CC1`, 3.32 µM (active). As for `CC(C)(C)NC(=O)Nc1cccc(Nc2ncc(F)c(NC(C)(C)CO)n2)c1`, the Potency was 1.48 µM (active). As for `CNC(=O)c1cc(Oc2ccc(NC(=O)Nc3ccc(Cl)c(C(F)(F)F)c3)c(F)c2)ccn1`, the figure is 0.296 µM (active); as for `CCC(C(=O)O)C1CCC(C)C(C(C)C(O)C(C)C(=O)C(CC)C2OC3(C=CC(O)[C@@]4(CC[C@](C)(C5CC[C@@](O)(CC)C(C)O5)O4)O3)C(C)CC2C)O1` (stereo not given in full), 0.332 µM (active); as for `CC1(C)CCC(CN2CCN(c3ccc(C(=O)NS(=O)(=O)c4ccc(NCC5CCOCC5)c([N+](=O)[O-])c4)c(Oc4cnc5[nH]ccc5c4)c3)CC2)=C(c2ccc(Cl)cc2)C1`, 0.105 µM (active). The figure for `NC1(c2ccc(-c3nc4ccn5c(=O)[nH]nc5c4cc3-c3ccccc3)cc2)CCC1` is 3.72 µM (active). Regarding `Cc1cccc(Nc2nc(N[C@@H]3CCCC[C@H]3N)ncc2C(N)=O)c1`, the Potency is 0.934 µM (active). As for `CNC(=O)c1cc(Oc2ccc(NC(=O)Nc3ccc(Cl)c(C(F)(F)F)c3)cc2)ccn1`, the figure is 0.0211 µM (active). As for `N#CCNC(=O)c1ccc(-c2ccnc(Nc3ccc(N4CCOCC4)cc3)n2)cc1`, the figure is 0.411 µM (active); as for `CN1CCN(c2cc(C(=O)Nc3ccc4c(c3)-c3c(c(C(N)=O)nn3-c3ccc(F)cc3)CC4)c(Cl)cn2)CC1`, 4.11 µM (active).

Consider `O=C(CN1C(=O)C2(CCCC2)NC[C@H]1c1cc(F)cc(F)c1)Nc1ccc2c(c1)C[C@@]1(C2)C(=O)Nc2ncccc21`, for which the Potency entry was “inactive”. The figure for `Cc1ccc2nc(NCCN)c3ncc(C)n3c2c1` is 2.31 µM (active); for `O=C(O)C1=CC(O)C(O)[C@H](O)C1` (stereo not given in full) it is “inactive”. The figure for `CC1CCC(C(=O)N(c2cc(C#CC(C)(C)C)sc2C(=O)O)C2CCC(O)CC2)CC1` (stereo not given) is 16.4 µM (active); for `CC(C)c1cc(C(=O)N2Cc3ccc(CN4CCN(C)CC4)cc3C2)c(O)cc1O` it is 0.0332 µM (active); for `Cc1cccc2c1CC[C@H](CN1CCC(c3c(Cl)cccc3Cl)CC1)C[C@@H]2O` it is 3.26 µM (active).

With `Cn1c(Nc2ccc(C(F)(F)F)cc2)nc2cc(Oc3ccnc(-c4ncc(C(F)(F)F)[nH]4)c3)ccc21`, the Potency is 2.91 µM (active). The figure for `COc1cc(OC2CCN(C)CC2)ccc1Nc1ncc2c(n1)n(C1CCCC1)c(=O)n2C` is 1.86 µM (active). `c1nc2nc(Nc3ccc(N4CCOCC4)cc3)nc(NC3CCCCC3)c2[nH]1`: the Potency is 224 nM (active) and 209 nM (active).

`COc1cc2c(N3CCN(C(=O)Nc4ccc(OC(C)C)cc4)CC3)ncnc2cc1OCCCN1CCCCC1`: the Potency was 231 nM (active) and 235 nM (active). As for `CS(=O)(=O)c1cccc(CNc2nc(Nc3ccc4c(c3)CCC(=O)N4)ncc2C(F)(F)F)c1`, the figure is 0.105 µM (active). As for `C[C@@H](N)c1ccc(C(=O)Nc2ccnc3[nH]ccc23)cc1`, the figure is 4.17 µM (active). As for `C1CCC(C(CC2CCCCN2)C2CCCCC2)CC1` (stereo not given), the figure is 2.95 µM (active); as for `O=C(Nc1nnc(-c2ccco2)o1)c1cc(-c2ccccc2)nc2ccccc12`, 13.2 µM (active). Regarding `COc1ccc(-c2cc3c(C)nc(N)nc3n(C3CCC(OCCO)CC3)c2=O)cn1` (stereo not given), the Potency was 0.105 µM (active). For `Nc1nc(Nc2ccc(S(N)(=O)=O)cc2)nn1C(=O)c1c(F)cccc1F`, the Potency is 1.16 µM (active) and 1.86 µM (active). As for `CNC(=O)c1c(F)cccc1Nc1nc(Nc2cc3c(cc2OC)CCN3C(=O)CN(C)C)nc2[nH]ccc12`, the figure is 2.59 µM (active) and 4.68 µM (active). Consider `COc1cc2ncnc(Nc3cccc(Cl)c3)c2cc1OC`, for which the Potency was 4.61 µM (active) and 5.17 µM (active). Take `CN(C)c1ccc2cc(C(=O)N[C@@H](CCCN=C(N)CCl)C(=O)NCc3ccccc3)ccc2c1`: the Potency was 5.25 µM (active). The figure for `CC[C@@]1(O)C[C@H](O[C@H]2C[C@H](N(C)C)[C@H](O[C@H]3C[C@H](O)[C@H](O[C@H]4CCC(=O)[C@H](C)O4)[C@H](C)O3)[C@H](C)O2)c2c(cc3c(c2O)C(=O)c2c(O)cccc2C3=O)[C@@H]1C(=O)OC` is 1.66 µM (active); for `O=C(Nc1cccnc1)N1CCC(Cc2cccc(Oc3ccc(C(F)(F)F)cn3)c2)CC1` it is 3.66 µM (active) and 4.17 µM (active); for `CC(C)C[C@H](NC(=O)CNC(=O)c1cc(Cl)ccc1Cl)B(O)O` it is 0.0934 µM (active). As for `Cc1nc(N)sc1-c1ccnc(Nc2ccc(N3CCOCC3)cc2)n1`, the figure is 0.082 µM (active); as for `CNCCCC12CCC(c3ccccc31)c1ccccc12`, 18.8 µM (active) and 14.6 µM (active).
